Structures can show the parent of a compound that is named as a salt.
Assays:
Assay in all cases: phenotypically active (imaging signature differs from DMSO and reproducible) at any of 0.3-9 uM (binary (1 = active, 0 = inactive)); higher = active
Conditions in all cases: treatment time: 24 h
[1] = system: A549-ACTB-RAB5A
How it was run: (§1)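 Phenotypic activity depended on meeting both a deviation and a reproducibility criterion. The fifteen gene-edited A549, HepG2 and WPMY1 reporter lines were treated at 0.3, 1, 3 or 9 µM for 24 h, four wells each, then imaged live with features normalised to solvent control wells. Deviation required ≥3 of 4 wells past the 95th percentile of control Euclidean distances, and reproducibility a median replicate Pearson correlation above the 95th percentile of non-replicates.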

[2] = system: A549-CANX-COX4
How it was run: as §1

[3] = system: A549-GM130-SQSTM1
How it was run: as §1

[4] = system: A549-TP53BP1-CLTA
How it was run: as §1

[5] = system: A549-TUBA1B-RELA
How it was run: as §1

[6] = system: HepG2-ACTB-RAB5A
How it was run: as §1

[7] = system: HepG2-CANX-COX4
How it was run: as §1

[8] = system: HepG2-GM130-SQSTM1
How it was run: as §1

[9] = system: HepG2-TP53BP1-CLTA
How it was run: as §1

[10] = system: HepG2-TUBA1B-RELA
How it was run: as §1

[11] = system: WPMY1-ACTB-RAB5A
How it was run: as §1

[12] = system: WPMY1-CANX-COX4
How it was run: as §1

[13] = system: WPMY1-GM130-SQSTM1
How it was run: as §1

[14] = system: WPMY1-TP53BP1-CLTA
How it was run: as §1

[15] = system: WPMY1-TUBA1B-RELA
How it was run: as §1

Measured: phenotypically active

OCCn1cc(-c2cnc3nnn(Cc4ccc5ncccc5c4)c3n2)cn1
inactive: [1] 0 | [2] 0 | [3] 0 | [4] 0 | [5] 0 | [6] 0 | [7] 0 | [8] 0 | [9] 0 | [10] 0 | [11] 0 | [12] 0 | [13] 0 | [14] 0 | [15] 0

COCCc1ccc(OCC(O)CNC(C)C)cc1 (stereo not given) [metoprolol]
inactive: [1] 0 | [2] 0 | [3] 0 | [4] 0 | [5] 0 | [6] 0 | [7] 0 | [8] 0 | [9] 0 | [10] 0 | [11] 0 | [12] 0 | [13] 0 | [14] 0 | [15] 0

N=C(N)NC(=O)Cc1c(Cl)cccc1Cl [guanfacine]
inactive: [1] 0 | [2] 0 | [3] 0 | [4] 0 | [5] 0 | [6] 0 | [7] 0 | [8] 0 | [9] 0 | [10] 0 | [11] 0 | [12] 0 | [13] 0 | [14] 0 | [15] 0

C[C@]12CC[C@@H]3c4ccc(O)cc4CC[C@H]3[C@@H]1CCC2=O [estrone]
inactive: [1] 0 | [2] 0 | [3] 0 | [4] 0 | [5] 0 | [6] 0 | [7] 0 | [8] 0 | [9] 0 | [10] 0 | [11] 0 | [12] 0 | [13] 0 | [14] 0 | [15] 0

COc1ccc(OC)c(C(O)CNC(=O)CN)c1 (stereo not given) [midodrine]
inactive: [1] 0 | [2] 0 | [3] 0 | [4] 0 | [5] 0 | [6] 0 | [7] 0 | [8] 0 | [9] 0 | [10] 0 | [11] 0 | [12] 0 | [13] 0 | [14] 0 | [15] 0

C[C@H]1[C@H](C)CC[C@]2(C(=O)O)CC[C@]3(C)C(=CC[C@@H]4[C@@]5(C)CC[C@H](O)C(C)(C)[C@@H]5CC[C@]43C)[C@H]12 [Ursolic acid]
inactive: [1] 0 | [2] 0 | [3] 0 | [4] 0 | [5] 0 | [6] 0 | [7] 0 | [8] 0 | [9] 0 | [10] 0 | [11] 0 | [12] 0 | [13] 0 | [14] 0 | [15] 0

O=C(O)c1ccc(O)c2ncccc12
inactive: [1] 0 | [2] 0 | [3] 0 | [4] 0 | [5] 0 | [6] 0 | [7] 0 | [8] 0 | [9] 0 | [10] 0 | [11] 0 | [12] 0 | [13] 0 | [14] 0 | [15] 0

Cc1ccc(Cl)c(Nc2ccccc2C(=O)O)c1Cl [meclofenamic-acid]
inactive: [1] 0 | [2] 0 | [3] 0 | [4] 0 | [5] 0 | [6] 0 | [7] 0 | [8] 0 | [9] 0 | [10] 0 | [11] 0 | [12] 0 | [13] 0 | [14] 0 | [15] 0

COc1ccc2c(c1OC)C(=O)O[C@@H]2[C@H]1c2c(cc3c(c2OC)OCO3)CCN1C [Noscapine hydrochloride]
inactive: [1] 0 | [2] 0 | [3] 0 | [4] 0 | [5] 0 | [6] 0 | [7] 0 | [8] 0 | [9] 0 | [10] 0 | [11] 0 | [12] 0 | [13] 0 | [14] 0 | [15] 0

NS(=O)(=O)c1cc2c(cc1Cl)NC(C(Cl)Cl)NS2(=O)=O (stereo not given) [trichlormethiazide]
inactive: [1] 0 | [2] 0 | [3] 0 | [4] 0 | [5] 0 | [6] 0 | [7] 0 | [8] 0 | [9] 0 | [10] 0 | [11] 0 | [12] 0 | [13] 0 | [14] 0 | [15] 0

CC(=O)[C@H]1CC[C@H]2[C@@H]3C=CC4=CC(=O)CC[C@@]4(C)[C@@H]3CC[C@]12C [dydrogesterone]
inactive: [1] 0 | [2] 0 | [3] 0 | [4] 0 | [5] 0 | [6] 0 | [7] 0 | [8] 0 | [9] 0 | [10] 0 | [11] 0 | [12] 0 | [13] 0 | [14] 0 | [15] 0

COc1ccc([C@@H]2CNC(=O)C2)cc1OC1CCCC1 [(R)-(-)-Rolipram]
inactive: [1] 0 | [2] 0 | [3] 0 | [4] 0 | [5] 0 | [6] 0 | [7] 0 | [8] 0 | [9] 0 | [10] 0 | [11] 0 | [12] 0 | [13] 0 | [14] 0 | [15] 0

COc1ccc(-c2noc(CSc3nnc(C)n3-c3ccc(OC)cc3)n2)cc1
inactive: [1] 0 | [2] 0 | [3] 0 | [4] 0 | [5] 0 | [6] 0 | [7] 0 | [8] 0 | [9] 0 | [10] 0 | [11] 0 | [12] 0 | [13] 0 | [14] 0 | [15] 0

CC(=O)[C@H]1CC[C@H]2[C@@H]3CCC4=CC(=O)CC[C@]4(C)[C@H]3CC[C@]12C [progesterone]
inactive: [1] 0 | [2] 0 | [3] 0 | [4] 0 | [5] 0 | [6] 0 | [7] 0 | [8] 0 | [9] 0 | [10] 0 | [11] 0 | [12] 0 | [13] 0 | [14] 0 | [15] 0

CCOC(=O)[C@H](CCc1ccccc1)N[C@H]1CCc2ccccc2N(CC(=O)O)C1=O [benazepril]
inactive: [1] 0 | [2] 0 | [3] 0 | [4] 0 | [5] 0 | [6] 0 | [7] 0 | [8] 0 | [9] 0 | [10] 0 | [11] 0 | [12] 0 | [13] 0 | [14] 0 | [15] 0

O=C(O)CCNC(=O)c1ccc(/N=N/c2ccc(O)c(C(=O)O)c2)cc1 [balsalazide]
inactive: [1] 0 | [2] 0 | [3] 0 | [4] 0 | [5] 0 | [6] 0 | [7] 0 | [8] 0 | [9] 0 | [10] 0 | [11] 0 | [12] 0 | [13] 0 | [14] 0 | [15] 0

CC(C)[N@+]1(C)[C@@H]2CC[C@H]1C[C@@H](OC(=O)C(CO)c1ccccc1)C2 (stereo not given in full) [ipratropium]
inactive: [1] 0 | [2] 0 | [3] 0 | [4] 0 | [5] 0 | [6] 0 | [7] 0 | [8] 0 | [9] 0 | [10] 0 | [11] 0 | [12] 0 | [13] 0 | [14] 0 | [15] 0

CNC(=O)COC(=O)NCCC1CCN(c2cccc(C)n2)CC1
inactive: [1] 0 | [2] 0 | [3] 0 | [4] 0 | [5] 0 | [6] 0 | [7] 0 | [8] 0 | [9] 0 | [10] 0 | [11] 0 | [12] 0 | [13] 0 | [14] 0 | [15] 0

CN1CC(=O)N2[C@H](c3ccc4c(c3)OCO4)c3[nH]c4ccccc4c3C[C@@H]2C1=O [tadalafil]
inactive: [1] 0 | [2] 0 | [3] 0 | [4] 0 | [5] 0 | [6] 0 | [7] 0 | [8] 0 | [9] 0 | [10] 0 | [11] 0 | [12] 0 | [13] 0 | [14] 0 | [15] 0

O=NN(CCCl)C(=O)NCCCl [carmustine]
inactive: [1] 0 | [2] 0 | [3] 0 | [4] 0 | [5] 0 | [6] 0 | [7] 0 | [8] 0 | [9] 0 | [10] 0 | [11] 0 | [12] 0 | [13] 0 | [14] 0 | [15] 0

CC(=O)/N=c1/sc(S(N)(=O)=O)nn1C [methazolamide]
inactive: [1] 0 | [2] 0 | [3] 0 | [4] 0 | [5] 0 | [6] 0 | [7] 0 | [8] 0 | [9] 0 | [10] 0 | [11] 0 | [12] 0 | [13] 0 | [14] 0 | [15] 0

CC(C)C1=CC2=CCC3[C@](C)(CCC[C@]3(C)C(=O)O)C2CC1 (stereo not given in full) [Abietic Acid]
inactive: [1] 0 | [2] 0 | [3] 0 | [4] 0 | [5] 0 | [6] 0 | [7] 0 | [8] 0 | [9] 0 | [10] 0 | [11] 0 | [12] 0 | [13] 0 | [14] 0 | [15] 0

CN1CC[C@]23c4ccccc4N[C@H]1[C@]21CCN(C)[C@H]3Nc2ccccc21 [Calycanthine]
inactive: [1] 0 | [2] 0 | [3] 0 | [4] 0 | [5] 0 | [6] 0 | [7] 0 | [8] 0 | [9] 0 | [10] 0 | [11] 0 | [12] 0 | [13] 0 | [14] 0 | [15] 0
